# From publication PMC8384837, “Expanding the binding specificity for RNA recognition by a PUF domain”
# Numbering of substitutions follows the chain as printed.
# What was measured:
# Assay in all cases: yeast three-hybrid, YBZ-1, SC-Leu-His + 0.5 mM 3-AT, 4 days
# Settings in all cases: tags: N-Gal4 AD-HA kept; label: inside an RPR1-promoter hybrid RNA with tandem MS2 sites; ssRNA
# [1] = target: T1, PUM1 PUF domain R6-FWR (Homo sapiens, UniProt Q14671 828-1176, N1043F;Y1044W;Q1047R)
# T1 sequence: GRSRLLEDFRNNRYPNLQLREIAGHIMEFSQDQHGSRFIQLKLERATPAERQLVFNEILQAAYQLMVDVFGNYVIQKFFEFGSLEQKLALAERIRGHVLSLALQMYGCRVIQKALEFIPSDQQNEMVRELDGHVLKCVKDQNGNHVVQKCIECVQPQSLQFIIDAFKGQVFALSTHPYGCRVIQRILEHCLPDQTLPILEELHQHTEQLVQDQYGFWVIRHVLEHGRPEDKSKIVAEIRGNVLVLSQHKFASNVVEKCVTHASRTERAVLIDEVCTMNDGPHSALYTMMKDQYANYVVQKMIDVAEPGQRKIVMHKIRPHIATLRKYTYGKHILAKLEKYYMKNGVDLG
# Procedure, shortened: (§1)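 Each repeat of the Pumilio-1 PUF domain was randomized at its three base-contacting residues, and these libraries were co-expressed from a centromeric plasmid with matching RNA elements in strain YBZ-1. After four days on SC-Leu (input) or SC-Leu-His + 0.5 mM 3-AT (selection), the repeat regions were PCR-amplified and Illumina-sequenced. The interaction score compares variant frequency between input and selection as a log change, computed in log2 with a pseudocount of 1 for absent variants.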
# [2] = target: PUM1 PUF domain R7-RPC (Homo sapiens, UniProt Q14671 828-1176, S1079R;N1080P;E1083C)
# Procedure, shortened: as §1
# [3] = target: PUM1 PUF domain R7-RGH (Homo sapiens, UniProt Q14671 828-1176, S1079R;N1080G;E1083H)
# Procedure, shortened: as §1
# [4] = target: PUM1 PUF domain R1-RVI (Homo sapiens, UniProt Q14671 828-1176, S863R;R864V;Q867I)
# Procedure, shortened: as §1
# [5] = target: T2, PUM1 PUF domain R6-HYR (Homo sapiens, UniProt Q14671 828-1176, N1043H;Q1047R)
# T2 sequence: T1 sequence with F216H, W217Y
# Procedure, shortened: as §1
# [6] = target: PUM1 PUF domain R8-RRG (Homo sapiens, UniProt Q14671 828-1176, N1122R;Y1123R;Q1126G)
# Procedure, shortened: as §1
# [7] = target: PUM1 PUF domain R3-TRL (Homo sapiens, UniProt Q14671 828-1176, C935T;Q939L)
# Procedure, shortened: as §1
# [8] = target: PUM1 PUF domain R8-NWK (Homo sapiens, UniProt Q14671 828-1176, Y1123W;Q1126K)
# Procedure, shortened: as §1
# [9] = target: PUM1 PUF domain R3-SSK (Homo sapiens, UniProt Q14671 828-1176, C935S;R936S;Q939K)
# Procedure, shortened: as §1
# [10] = target: PUM1 PUF domain R5-QNS (Homo sapiens, UniProt Q14671 828-1176, C1007Q;R1008N;Q1011S)
# Procedure, shortened: as §1
sequence,measurement,setting,value
GGCUAGAACUAGUGGAUCCCCCGGCGCCCGGCGGCUCGAGCCCGGGUAAGUGAAAAUAGUCUGCAUGCCGCCGGGCGCCAUGCCUGCAGGUCGACUCUAGAAAACAUG,binding signal,[1],4.17 log2 enrichment (interaction score)
GGCUAGAACUAGUGGAUCCCCCGGCGCCCGGCGGCUCGAGCCCGGGUAAGUUUAAAUAGUCUGCAUGCCGCCGGGCGCCAUGCCUGCAGGUCGACUCUAGAAAACAUG,binding signal,[2],3.97 log2 enrichment (interaction score)
same,binding signal,[3],3.07 log2 enrichment (interaction score)
GGCUAGAACUAGUGGAUCCCCCGGCGCCCGGCGGCUCGAGCCCGGGUAAGUGUAAAUCGUCUGCAUGCCGCCGGGCGCCAUGCCUGCAGGUCGACUCUAGAAAACAUG,binding signal,[4],2.84 log2 enrichment (interaction score)
GGCUAGAACUAGUGGAUCCCCCGGCGCCCGGCGGCUCGAGCCCGGGUAAGUGUAAAUAGUCUGCAUGCCGCCGGGCGCCAUGCCUGCAGGUCGACUCUAGAAAACAUG,binding signal,[5],5.76 log2 enrichment (interaction score)
same,binding signal,[1],5.25 log2 enrichment (interaction score)
same,binding signal,[6],1.3 log2 enrichment (interaction score)
same,binding signal,[7],2.97 log2 enrichment (interaction score)
GGCUAGAACUAGUGGAUCCCCCGGCGCCCGGCGGCUCGAGCCCGGGUAAGCGUAAAUAGUCUGCAUGCCGCCGGGCGCCAUGCCUGCAGGUCGACUCUAGAAAACAUG,binding signal,[6],2.76 log2 enrichment (interaction score)
same,binding signal,[8],4.45 log2 enrichment (interaction score)
GGCUAGAACUAGUGGAUCCCCCGGCGCCCGGCGGCUCGAGCCCGGGUAAGUCUAAAUAGUCUGCAUGCCGCCGGGCGCCAUGCCUGCAGGUCGACUCUAGAAAACAUG,binding signal,[2],0.8 log2 enrichment (interaction score)
same,binding signal,[3],1.99 log2 enrichment (interaction score)
GGCUAGAACUAGUGGAUCCCCCGGCGCCCGGCGGCUCGAGCCCGGGUAAGUGUAAUUAGUCUGCAUGCCGCCGGGCGCCAUGCCUGCAGGUCGACUCUAGAAAACAUG,binding signal,[9],2.9 log2 enrichment (interaction score)
same,binding signal,[7],0.95 log2 enrichment (interaction score)
GGCUAGAACUAGUGGAUCCCCCGGCGCCCGGCGGCUCGAGCCCGGGUAAGUGUUAAUAGUCUGCAUGCCGCCGGGCGCCAUGCCUGCAGGUCGACUCUAGAAAACAUG,binding signal,[10],3.13 log2 enrichment (interaction score)
GGCUAGAACUAGUGGAUCCCCCGGCGCCCGGCGGCUCGAGCCCGGGUAAGUGUAAAUUGUCUGCAUGCCGCCGGGCGCCAUGCCUGCAGGUCGACUCUAGAAAACAUG,binding signal,[4],2.56 log2 enrichment (interaction score)
GGCUAGAACUAGUGGAUCCCCCGGCGCCCGGCGGCUCGAGCCCGGGUAAGUGUAAGUAGUCUGCAUGCCGCCGGGCGCCAUGCCUGCAGGUCGACUCUAGAAAACAUG,binding signal,[9],2.38 log2 enrichment (interaction score)
